Results reported in the supplement of paper PMC12669032.
Unmarked numbers belong to inactive results.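 Rule for the calls: active = AUC reduced over 20% with Padj below 0.05 in at least 2 of 3 replicates; inactive = otherwise.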

Assays:
Assay in all cases: growth AUC relative to DMSO control (median of replicates) (fraction); higher = more growth (less inhibition), active = hit call of the paper
Conditions in all cases: 20 µM; 24 h
Akkermansia muciniphila = tested on: Akkermansia muciniphila
Summary of the method: (§1)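 For each compound at 20 µM (1% DMSO), gut bacterial monocultures seeded at OD600 0.05 grew anaerobically in mGAM at 37 °C in round-bottom 96-well plates. Hourly OD600 readings over 24 h gave growth curves whose minimum OD was set to 0. Area under these curves was normalised to the plate median of solvent-only wells, or to row and column medians on the industrial chemical plate. Values are medians of three biological replicates grown on separate days.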

Bacteroides caccae = tested on: Bacteroides caccae
Summary of the method: as §1

Bacteroides clarus = tested on: Bacteroides clarus
Summary of the method: as §1

Bacteroides dorei = tested on: Bacteroides dorei
Summary of the method: as §1

Bacteroides stercoris = tested on: Bacteroides stercoris
Summary of the method: as §1

[1] = tested on: Bacteroides thetaiotaomicron
Summary of the method: as §1

Bacteroides uniformis = tested on: Bacteroides uniformis
Summary of the method: as §1

[2] = tested on: Bifidobacterium longum subsp. longum
Summary of the method: as §1

Clostridium difficile = tested on: Clostridium difficile
Summary of the method: as §1

Collinsella aerofaciens = tested on: Collinsella aerofaciens
Summary of the method: as §1

Row | Compound | growth AUC (Akkermansia muciniphila) | growth AUC (Bacteroides caccae) | growth AUC (Bacteroides clarus) | growth AUC (Bacteroides dorei) | growth AUC (Bacteroides stercoris) | growth AUC [1] | growth AUC (Bacteroides uniformis) | growth AUC [2] | growth AUC (Clostridium difficile) | growth AUC (Collinsella aerofaciens)
1 | CCN(CC)c1c([N+](=O)[O-])cc(C(F)(F)F)c(N)c1[N+](=O)[O-] | 0.987 | 0.94 | 0.977 | 0.956 | 1.09 | 0.88 | 0.972 | 0.913 | 1 | 1
2 | CCOP(=O)(OCC)Oc1ccc([N+](=O)[O-])cc1 | 0.962 | 1.03 | 0.999 | 1.01 | 1.08 | 1.01 | 1 | 1.15 | 1.03 | 1.05
3 | COC(=O)c1ccccc1CS(=O)(=O)NC(=O)Nc1nc(OC)cc(OC)n1 | 0.94 | 1.02 | 0.972 | 0.985 | 0.969 | 1.02 | 1.01 | 1.05 | 1.02 | 0.956
4 | COP(=S)(OC)SCC(=O)N(c1ccc(Cl)cc1)C(C)C | 0.942 | 0.983 | 0.965 | 0.965 | 1.03 | 0.929 | 0.912 | 1.02 | 1.01 | 0.993
5 | CC(C)(C)C(O)C(Oc1ccc(Cl)cc1)n1cncn1 (stereo not given) | 0.947 | 0.985 | 0.996 | 1 | 1.17 | 0.986 | 1.04 | 0.943 | 1.08 | 1.03
6 | CNC(=S)S | 1.07 | 1.01 | 1.04 | 0.996 | 1.08 | 1.02 | 1 | 1.37 | 0.999 | 0.996
7 | CON(C)C(=O)Nc1ccc(Br)cc1 | 0.941 | 1.01 | 0.988 | 0.992 | 1.16 | 1.02 | 0.993 | 1.18 | 0.952 | 1.1
8 | O=S1(=O)OCC2C(CO1)C1(Cl)C(Cl)=C(Cl)C2(Cl)C1(Cl)Cl (stereo not given) | 1.39 | 0.997 | 0.945 | 0.962 | 0.765 | 0.984 | 0.914 | 1.11 | 1 | 0.993
9 | Cc1cc(Cl)ccc1N=CN(C)C | 1.01 | 1.01 | 0.995 | 1 | 0.985 | 1.03 | 1.02 | 0.981 | 0.998 | 1
10 | COc1ccc(-c2ccccc2)cc1NNC(=O)OC(C)C | 0.865 | 0.921 | 0.974 | 0.991 | 1.08 | 0.958 | 0.942 | 0.982 | 0.993 | 1.05
11 | ClC1=C(Cl)[C@]2(Cl)[C@@H]3[C@H]4C[C@H]([C@@H]5O[C@H]45)[C@@H]3[C@@]1(Cl)C2(Cl)Cl | 0.861 | 0.979 | 0.864 | 0.958 | 0.773 | 0.925 | 0.709 (active) | 0.962 | 1 | 0.936
12 | CCCCC(C#N)(Cn1cncn1)c1ccc(Cl)cc1 (stereo not given) | 1.04 | 1.02 | 0.952 | 0.98 | 0.861 | 0.984 | 0.975 | 1.04 | 0.985 | 0.959
13 | CN(C)C(=O)Nc1cccc(OC(=O)NC(C)(C)C)c1 | 1.19 | 0.771 | 1.01 | 0.977 | 1.4 | 0.958 | 0.883 | 1.01 | 0.928 | 0.918
14 | Cc1cc(C)nc(NC(=O)NS(=O)(=O)c2ccccc2C(=O)OC2COC2)n1 | 1.03 | 0.952 | 0.973 | 0.945 | 1.04 | 0.752 (active) | 1.03 | 0.858 | 1.05 | 0.98
15 | COP(=S)(OC)Oc1nc(Cl)c(Cl)cc1Cl | 1.06 | 1.01 | 1 | 0.998 | 0.947 | 0.96 | 0.935 | 1.01 | 0.975 | 0.991
16 | CC(C)OC(=O)C(C(=O)OC(C)C)=C1SCCS1 | 1.07 | 0.993 | 1.01 | 0.995 | 0.955 | 0.974 | 1.01 | 1.04 | 1.02 | 0.984
17 | COP(=O)(OC)OC(Br)C(Cl)(Cl)Br (stereo not given) | 0.978 | 0.987 | 0.977 | 0.986 | 0.984 | 0.953 | 0.962 | 0.99 | 0.987 | 1.03
18 | CC(C)(C)c1cc([N+](=O)[O-])cc([N+](=O)[O-])c1O | 0.623 | 0.973 | 0.742 (active) | 0.931 | 1.03 | 0.837 | 0.876 | 0.964 | 0.885 | 0.96
19 | CCOP(=S)(OCC)SCSCC | 1.1 | 0.955 | 0.991 | 0.969 | 0.942 | 0.997 | 0.986 | 1.01 | 1.01 | 1.01
20 | CCOc1cc(OP(=S)(OC)OC)nc(CC)n1 | 0.924 | 1.03 | 1 | 1.01 | 1.13 | 0.994 | 0.996 | 1.01 | 0.997 | 1.03
21 | Cc1cccc2sc3nncn3c12 | 0.892 | 0.989 | 0.965 | 1.04 | 1.03 | 0.993 | 1.01 | 0.964 | 0.973 | 1.07
22 | Oc1ccc(C(c2ccc(O)cc2)(C(F)(F)F)C(F)(F)F)cc1 | 1.03 | 0.63 (active) | 0.464 (active) | 0.154 (active) | 0.0109 (active) | 0.679 (active) | 0.686 (active) | 0.924 | 0.966 | 0.894
23 | O=NN(CCO)CCO | 1.01 | 1.01 | 1.02 | 0.979 | 1.18 | 1.01 | 1.02 | 0.837 | 1.01 | 0.994
24 | CCC(C)c1cc([N+](=O)[O-])cc([N+](=O)[O-])c1OC(=O)C=C(C)C (stereo not given) | 1.15 | 0.986 | 0.74 (active) | 0.801 | 0.473 (active) | 0.802 | 0.479 (active) | 0.879 | 0.989 | 0.956
25 | CCC(C)n1c(=O)[nH]c(C)c(Br)c1=O (stereo not given) | 1.12 | 0.833 | 0.99 | 0.952 | 1.13 | 0.911 | 0.775 (active) | 1.02 | 0.945 | 0.96
26 | COP(=S)(OC)Oc1ccc(S(C)=O)c(C)c1 (stereo not given) | 0.88 | 1.02 | 1.01 | 1.03 | 1.16 | 0.962 | 1.03 | 1.02 | 1.01 | 1.03
27 | CNC(=O)Oc1cc(C)c(S(C)(=O)=O)c(C)c1 | 0.967 | 1.02 | 0.963 | 0.995 | 0.995 | 0.97 | 0.97 | 0.985 | 0.998 | 1.01
28 | O=C(O)C1(O)c2ccccc2-c2ccc(Cl)cc21 (stereo not given) | 0.865 | 0.979 | 0.935 | 1.08 | 1.04 | 0.958 | 0.984 | 0.936 | 0.993 | 1.03
